Tau fibril FP = inhibitors of human tau fibril formation. actives 0.39% (n = 280,000). Potency, µM (titrated, usually from 57.7 µM), usual class: inhibitors. K18 P301L tau heparin fibrillization, Alexa594 FP, 6 h. P10636; further: nearly all actives have a fitted effect of over 55% in size
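Read-out: fluorescence polarization of Alexa 594-labeled tau (0.24 uM), 555 nm excitation, 632 nm emission. Mixtures held 15 uM unlabeled K18 P301L, compound and 20 uM heparin, pH 7 acetate buffer, incubated 6 hr at 37 C.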
Tau fibril ThT = tau fibrillization inhibition (ThT binding). actives 2.1% (n = 270,000). P10636. recombinant tau K18 P301L, heparin-induced fibrillization, ThT fluorescence. AID 1460. Potency, µM (doses to about 57.4 µM), usual class: inhibitors; further: nearly all actives have a fitted effect of over 55% in size
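Using a mix of unlabeled (15 uM) and Alexa 594-labeled (0.24 uM) tau K18 P301L, heparin-triggered fibrillization over 6 hr at 37 C was scored by ThT fluorescence.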
FBPA coupling cs = inhibits coupling enzyme system, counter-screen for aldolase hits | AID 2472 | actives 0.67% (n = 290,000) | coupling enzyme system counterscreen, AmpLite Red fluorescence | activity change, negative = inhibition, % at 58.2 µM, hits read low; in the data active means activity change below about -30%
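Final compound at 57.5 uM, incubated 10 min at RT with coupling enzyme reagent (glyceraldehyde-3-phosphate), then 20 min with substrate and AmpLite Red detection. Fluorescence read at 525/598 nm; tests interference with the coupling assay, not aldolase inhibition.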
Tau fluor counter = counter-screen for tau fibril formation inhibitors; Potency, µM (series often up to 57.7 µM); actives 0.93% (n = 280,000); AID 1463; tau K18 P301L (four-repeat tau fragment) Alexa594 fluorescence, heparin fibrillization; further: nearly all actives have a fitted effect of over 55% in size
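Human K18 P301L tau (15 uM unlabeled plus 0.24 uM Alexa 594-labeled, final) in 100 mM sodium acetate pH 7 was mixed with compound and 20 uM heparin and incubated 6 hr at 37 C.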
USP1 inh = inhibitors of human USP1/UAF1 deubiquitinase. O94782. actives 0.23% (n = 390,000). recombinant USP1/UAF1, Ub-Rhodamine cleavage fluorescence. Potency, µM (series often up to 57.1 µM), hits mostly inhibitors; further: nearly all actives have a fitted effect of over 60% in size
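1 nM enzyme complex + cpd, 15 min RT; start with Ub-Rho 150nM final; kinetic fluorescence ex 480/em 540, 6 reads q60 s. Buffer 50mM HEPES pH 7.8, 0.5mM EDTA, 0.1 mg/ml BSA, 1mM TCEP, 0.01% Tween-20.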
A number is an active result; n = inactive; u = inconclusive; x = no result shown; [ ] = remark or other dose. The list is not random: actives were taken first. Their share in the collection is about 2.3%. Unless noted, the call rests on the fitted dose curve; in most records, active means well fitted curve in the direction sought with a large enough effect; inconclusive means small, poorly fitted or top-dose-only effect, or another doubt; inactive means no such curve, though single readings can be large; an effect the other way counts as inactive or inconclusive.

SMILES	Tau fibril FP	Tau fibril ThT	FBPA coupling cs	Tau fluor counter	USP1 inh
Cc1ccc2nc(/C(C#N)=C/c3ccc(-c4cccc(Cl)c4)o3)[nH]c2c1	n	n	x	u	n
Cc1cc(C)c(Cn2c(=O)n(-c3ccccc3Cl)c(=O)c3c(C)c(C(=O)N(C)C)sc32)c(C)c1	n	n	x	n	n
O=C(CSc1nc(-c2cccc(F)c2)[nH]c1-c1ccccc1)Nc1ccc2c(c1)OCCO2	u	u	x	11µM[quencher]	n
COC(=O)c1ccc(NC(=O)N2CCN(Cc3cc(=O)n4nc(-c5ccc(C)cc5)sc4n3)CC2)cc1	n	n	x	n	n
CC(=O)c1ccc(N2CCN(c3ccc(S(=O)(=O)NCCCN(C)C)cc3[N+](=O)[O-])CC2)cc1	n	10µM	n	n	n
CC(C)Oc1ccc(CNC(=O)CCCn2c(=O)c3cccn3c3ccccc32)cc1	n	u	x	n	n
O=[N+]([O-])c1ccccc1SNc1ccccc1	x	x	x	x	n
COc1ccc2c(c1)c(C1=C(c3c[nH]c4ccccc34)C(=O)NC1=O)cn2CCCN(C)C	x	x	n	x	x
Cc1ccc(NC(=O)CSc2nn(-c3ccc(Cl)cc3)c(=S)s2)cc1S(=O)(=O)N(C)C	n	n	n	n	n
CCOc1ccc(C(c2nnnn2C(C)(C)C)N2CCN(C(=O)c3ccco3)CC2)cc1 (configuration not stated)	x	x	n	x	n
CC/C(=C(/c1ccccc1)c1ccc(OCCN(C)C)cc1)c1ccccc1	n	u	n	n	x
Cc1cc(C)c2c(CC(=O)Nc3ccc(S(=O)(=O)N4CCCCC4)cc3)coc2c1	u	n	x	u	n
CCCc1ccc(Oc2cn[nH]c2-c2ccc(O)cc2O)cc1	u	u	n	6.3µM[quencher]	n
O=C1C(=O)N2C(=C1C(=O)N1CCCCCC1)c1ccccc1CC21CCCC1	n	n	n	n	n
COCCCNC(=O)N1CCN(c2nnc(C)c3c(C)n(-c4ccc(Cl)cc4)nc23)CC1	n	n	x	n	n
CCOc1ccc(-n2c(SCC(=O)N3CCCCCC3)nc3c([nH]c4ccccc43)c2=O)cc1	n	n	x	n	u
O=C(O)/C=C\C(=O)Nc1ccc(N2CCN(c3cccc(Cl)c3)CC2)cc1	n	u	n	n	n
CC1CCN(S(=O)(=O)c2cn(CC(=O)Nc3ccc(F)c(Cl)c3)c(=O)c3ccccc23)CC1	10µM	n	x	u	n
COc1ccc(OC)c(NC(=O)c2nc(S(=O)(=O)Cc3ccccc3)ncc2Cl)c1	x	x	x	x	n
Cc1cccc(C2NC(=O)c3c(sc(C)c3C)N2)c1O (configuration not stated)	n	16µM	n	n	n
Cc1cccc(CN2CCC(CNC(=O)Cn3ncc4c([nH]c5ccc(C)cc54)c3=O)CC2)c1	n	n	x	n	n
Cc1cccc(N/N=C/c2ccccc2O)c1	u	u	n	16µM[quencher]	n
COc1ccc(-n2cc(-c3ccccc3)c3c(NCCc4ccc(OC)c(OC)c4)ncnc32)cc1	n	u	x	n	n
CCOc1cc(C2NC(=O)c3c(sc4c3CCN(C)C4)N2)ccc1OC(=O)c1ccc(Br)cc1 (configuration not stated)	n	u	x	n	n
CCCCC(=O)Nc1sc2c(c1C(=O)OCC)CCC(C=O)=C2Cl	n	25.1µM	n	n	x
SMILES	Tau fibril FP	Tau fibril ThT	FBPA coupling cs	Tau fluor counter	USP1 inh
CC(=O)c1ccc(NC(=O)CSc2nc(-c3cccc(F)c3)nc3c2c(=O)n(C)c(=O)n3C)cc1	n	n	x	n	n
CCOc1ccc(NC(=O)Cn2c(=O)c(CNc3ccc(OC)cc3)cc3ccc(OC)cc32)cc1	u	u	x	20µM[quencher]	n
CC(C)c1ccc(NC(=O)c2snc3ccc(Cl)cc23)cc1	22µM	u	n	u	n
CCc1ccc2oc(C(=O)Nc3cccc(Cl)c3C)cc(=O)c2c1	n	n	x	n	u
C/C(=N\NC(=O)c1ccc(C)cc1C)c1ccc2c(c1)OCO2	n	n	n	n	n
NC(=O)CC(NC(=O)c1ccccc1)c1ccc(NCc2ccc(F)cc2)c([N+](=O)[O-])c1 (configuration not stated)	n	25.1µM	n	n	n
COc1ccc(N2C(S)=C(C#N)C(=O)NC2c2ccc(OC)c(OC)c2)cc1 (configuration not stated)	u	28µM	n	n	n
S=c1c2c(nc3nc[nH]n13)CCC2	n	n	-36.4	n	n
Cc1ccccc1C(=O)Nc1nnc(S(=O)(=O)N2CCCCCC2)s1	n	14µM	n	n	n
COc1ccc2nc(NC(=O)c3nc(SCc4ccccc4F)ncc3Cl)sc2c1	n	n	x	n	n
N#C/C(=C\c1ccc(O)c(O)c1)C(=O)Nc1ccccc1	n	12.6µM	n	u	u
Nc1cc2nc[nH]c2cc1N	u	22µM	n	u	u
COc1ccc(-c2cn3cc(C)ccc3n2)cc1F	n	u	-34	n	n

Source: PubChem (National Center for Advancing Translational Sciences (NCATS))
